Measured values taken from the supplement of paper PMC10849652.
The full data set covers some 7,900 targets. This sample favours those with a hit. About 0.6% of all pairs of compound and target were hits. A number with no mark means an inactive call.

Columns and labels:
Assay in all cases: log2 fold change, soluble protein after heating vs DMSO (PISA); higher = thermal stabilisation; K562 cells, 10 uM, 30 min; active = over 0.2 and 3.5 SD of the protein, either way, in both replicates (recomputed)
[1] = compound: NC(=O)Nc1cc(-c2cccc(F)c2)sc1C(=O)N[C@H]1CCCNC1
How it was run: (§1)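 K562 cells at 2×10^6 cells/mL were treated for 30 min with 10 μM compound, and aliquots were heated for 3 min over 48°C-58°C before pooling. Extraction used PBS with 0.5% NP-40 at 4°C, and soluble protein was the supernatant after 21,000xg for 90 min, measured by TMTpro 16plex LC-MS/MS with channel sums equalised. Thermal stability values, relative to control samples and from duplicates, are log2 fold changes.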

[2] = compound: NC(=O)c1cnc(N[C@@H]2CCCC[C@@H]2N)nc1Nc1cccc(-n2nccn2)c1
How it was run: as §1

[3] = compound: NC1(c2ccc(-c3nc4ccn5c(=O)[nH]nc5c4cc3-c3ccccc3)cc2)CCC1
How it was run: as §1

[4] = compound: NCC(=O)Nc1ccc(-n2nc(C(F)(F)F)cc2-c2ccc3c(ccc4ccccc43)c2)cc1
How it was run: as §1

entinostat = compound: Nc1ccccc1NC(=O)c1ccc(CNC(=O)OCc2cccnc2)cc1 [entinostat]
How it was run: as §1

vorinostat = compound: O=C(CCCCCCC(=O)Nc1ccccc1)NO [vorinostat]
How it was run: as §1

citarinostat = compound: O=C(CCCCCCNC(=O)c1cnc(N(c2ccccc2)c2ccccc2Cl)nc1)NO [citarinostat]
How it was run: as §1

silmitasertib = compound: O=C(O)c1ccc2c(c1)nc(Nc1cccc(Cl)c1)c1ccncc12 [silmitasertib]
How it was run: as §1

[5] = compound: O=C1NC(=O)C(c2cnc3ccccn23)=C1c1cn2c3c(cc(F)cc13)CN(C(=O)N1CCCCC1)CC2
How it was run: as §1

[6] = compound: c1cc(OCCN2CCCCC2)cc(-c2n[nH]c3ccc(-c4nnc[nH]4)cc23)c1
How it was run: as §1

Chain of UniProt P50336 (P50336 whole entry, looked up): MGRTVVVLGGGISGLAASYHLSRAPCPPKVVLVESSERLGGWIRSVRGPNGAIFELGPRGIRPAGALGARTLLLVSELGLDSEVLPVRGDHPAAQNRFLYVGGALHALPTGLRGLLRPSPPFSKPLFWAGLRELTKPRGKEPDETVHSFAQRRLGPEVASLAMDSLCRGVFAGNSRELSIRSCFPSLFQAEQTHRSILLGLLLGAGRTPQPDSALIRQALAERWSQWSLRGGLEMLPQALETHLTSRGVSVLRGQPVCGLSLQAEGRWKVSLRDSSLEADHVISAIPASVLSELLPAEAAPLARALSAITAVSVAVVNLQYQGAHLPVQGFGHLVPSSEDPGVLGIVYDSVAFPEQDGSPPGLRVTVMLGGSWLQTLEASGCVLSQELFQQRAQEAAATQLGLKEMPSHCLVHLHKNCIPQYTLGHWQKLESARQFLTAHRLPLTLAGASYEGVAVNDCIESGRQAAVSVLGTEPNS
Chain of UniProt Q15257 (Q15257 whole entry, looked up): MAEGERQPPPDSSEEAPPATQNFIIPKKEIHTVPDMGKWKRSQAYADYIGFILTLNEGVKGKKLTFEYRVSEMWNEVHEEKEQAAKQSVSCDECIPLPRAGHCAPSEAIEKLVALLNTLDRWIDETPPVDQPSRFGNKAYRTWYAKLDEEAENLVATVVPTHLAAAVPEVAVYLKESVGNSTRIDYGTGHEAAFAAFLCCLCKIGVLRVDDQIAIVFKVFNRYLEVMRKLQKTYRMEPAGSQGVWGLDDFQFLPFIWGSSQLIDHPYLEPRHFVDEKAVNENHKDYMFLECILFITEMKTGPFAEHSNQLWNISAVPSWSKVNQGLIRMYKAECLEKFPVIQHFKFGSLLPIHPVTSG
Chain of UniProt O96013 (O96013 whole entry, looked up): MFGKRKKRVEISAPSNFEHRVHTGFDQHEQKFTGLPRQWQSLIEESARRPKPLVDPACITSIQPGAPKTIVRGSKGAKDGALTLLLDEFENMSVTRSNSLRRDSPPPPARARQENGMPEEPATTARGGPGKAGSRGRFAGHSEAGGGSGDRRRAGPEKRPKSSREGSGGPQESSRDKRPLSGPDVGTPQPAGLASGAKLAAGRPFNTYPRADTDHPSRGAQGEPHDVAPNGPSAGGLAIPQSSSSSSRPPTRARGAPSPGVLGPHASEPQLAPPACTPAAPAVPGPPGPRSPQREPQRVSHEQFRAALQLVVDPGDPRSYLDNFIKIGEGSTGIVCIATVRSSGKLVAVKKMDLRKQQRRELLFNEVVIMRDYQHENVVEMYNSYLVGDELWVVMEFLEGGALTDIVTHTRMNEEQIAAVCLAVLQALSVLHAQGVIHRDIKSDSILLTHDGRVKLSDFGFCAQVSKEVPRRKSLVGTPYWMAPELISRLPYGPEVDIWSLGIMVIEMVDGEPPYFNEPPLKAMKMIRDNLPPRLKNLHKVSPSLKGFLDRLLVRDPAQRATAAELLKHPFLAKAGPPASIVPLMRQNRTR
Chain of UniProt Q5MIZ7 (Q5MIZ7 whole entry, looked up): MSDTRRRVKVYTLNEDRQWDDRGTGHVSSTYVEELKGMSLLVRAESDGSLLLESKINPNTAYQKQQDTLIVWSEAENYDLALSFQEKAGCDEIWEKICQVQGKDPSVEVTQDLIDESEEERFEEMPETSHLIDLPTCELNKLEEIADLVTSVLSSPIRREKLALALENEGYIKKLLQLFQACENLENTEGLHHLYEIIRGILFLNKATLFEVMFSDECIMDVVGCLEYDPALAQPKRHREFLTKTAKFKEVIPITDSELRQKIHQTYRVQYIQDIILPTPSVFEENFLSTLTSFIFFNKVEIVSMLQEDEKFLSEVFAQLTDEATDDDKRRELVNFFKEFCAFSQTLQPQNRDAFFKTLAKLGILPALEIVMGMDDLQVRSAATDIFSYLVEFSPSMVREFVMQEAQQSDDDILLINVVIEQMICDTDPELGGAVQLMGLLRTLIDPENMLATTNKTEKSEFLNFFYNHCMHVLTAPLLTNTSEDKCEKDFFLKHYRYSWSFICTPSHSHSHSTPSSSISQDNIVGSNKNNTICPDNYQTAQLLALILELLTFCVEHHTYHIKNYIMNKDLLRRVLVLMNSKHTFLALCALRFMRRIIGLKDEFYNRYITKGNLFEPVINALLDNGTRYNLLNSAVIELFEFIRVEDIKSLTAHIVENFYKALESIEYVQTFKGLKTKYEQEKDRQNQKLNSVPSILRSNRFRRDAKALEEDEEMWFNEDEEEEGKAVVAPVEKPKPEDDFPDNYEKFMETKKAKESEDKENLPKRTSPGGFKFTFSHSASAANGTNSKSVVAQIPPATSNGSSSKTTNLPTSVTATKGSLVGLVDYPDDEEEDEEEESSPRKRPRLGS
Chain of UniProt Q9BRP1 (Q9BRP1 whole entry, looked up): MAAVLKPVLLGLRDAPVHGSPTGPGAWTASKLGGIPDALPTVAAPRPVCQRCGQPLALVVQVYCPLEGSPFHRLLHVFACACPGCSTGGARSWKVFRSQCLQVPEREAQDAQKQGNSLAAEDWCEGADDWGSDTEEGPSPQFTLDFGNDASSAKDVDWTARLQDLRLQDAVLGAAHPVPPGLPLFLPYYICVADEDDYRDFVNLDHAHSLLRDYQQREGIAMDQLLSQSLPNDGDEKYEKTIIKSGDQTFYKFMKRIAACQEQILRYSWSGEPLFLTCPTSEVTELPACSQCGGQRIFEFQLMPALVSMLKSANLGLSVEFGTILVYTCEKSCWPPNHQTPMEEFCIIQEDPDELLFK
Chain of UniProt P42785 (P42785 whole entry, looked up): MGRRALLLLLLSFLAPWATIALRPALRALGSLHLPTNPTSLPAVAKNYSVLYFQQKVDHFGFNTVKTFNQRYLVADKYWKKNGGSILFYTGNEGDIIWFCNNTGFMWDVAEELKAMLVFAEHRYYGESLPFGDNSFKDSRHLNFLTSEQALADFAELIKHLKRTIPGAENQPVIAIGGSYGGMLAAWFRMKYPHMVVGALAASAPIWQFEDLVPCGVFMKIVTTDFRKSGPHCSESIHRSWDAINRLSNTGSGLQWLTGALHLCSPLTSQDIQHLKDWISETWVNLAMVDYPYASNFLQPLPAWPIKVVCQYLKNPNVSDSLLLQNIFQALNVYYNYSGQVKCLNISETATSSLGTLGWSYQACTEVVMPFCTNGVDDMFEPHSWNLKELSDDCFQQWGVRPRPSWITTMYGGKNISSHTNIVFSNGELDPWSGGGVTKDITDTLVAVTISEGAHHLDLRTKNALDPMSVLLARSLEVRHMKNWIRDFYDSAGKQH
Chain of UniProt Q9H3S7 (Q9H3S7 whole entry, looked up): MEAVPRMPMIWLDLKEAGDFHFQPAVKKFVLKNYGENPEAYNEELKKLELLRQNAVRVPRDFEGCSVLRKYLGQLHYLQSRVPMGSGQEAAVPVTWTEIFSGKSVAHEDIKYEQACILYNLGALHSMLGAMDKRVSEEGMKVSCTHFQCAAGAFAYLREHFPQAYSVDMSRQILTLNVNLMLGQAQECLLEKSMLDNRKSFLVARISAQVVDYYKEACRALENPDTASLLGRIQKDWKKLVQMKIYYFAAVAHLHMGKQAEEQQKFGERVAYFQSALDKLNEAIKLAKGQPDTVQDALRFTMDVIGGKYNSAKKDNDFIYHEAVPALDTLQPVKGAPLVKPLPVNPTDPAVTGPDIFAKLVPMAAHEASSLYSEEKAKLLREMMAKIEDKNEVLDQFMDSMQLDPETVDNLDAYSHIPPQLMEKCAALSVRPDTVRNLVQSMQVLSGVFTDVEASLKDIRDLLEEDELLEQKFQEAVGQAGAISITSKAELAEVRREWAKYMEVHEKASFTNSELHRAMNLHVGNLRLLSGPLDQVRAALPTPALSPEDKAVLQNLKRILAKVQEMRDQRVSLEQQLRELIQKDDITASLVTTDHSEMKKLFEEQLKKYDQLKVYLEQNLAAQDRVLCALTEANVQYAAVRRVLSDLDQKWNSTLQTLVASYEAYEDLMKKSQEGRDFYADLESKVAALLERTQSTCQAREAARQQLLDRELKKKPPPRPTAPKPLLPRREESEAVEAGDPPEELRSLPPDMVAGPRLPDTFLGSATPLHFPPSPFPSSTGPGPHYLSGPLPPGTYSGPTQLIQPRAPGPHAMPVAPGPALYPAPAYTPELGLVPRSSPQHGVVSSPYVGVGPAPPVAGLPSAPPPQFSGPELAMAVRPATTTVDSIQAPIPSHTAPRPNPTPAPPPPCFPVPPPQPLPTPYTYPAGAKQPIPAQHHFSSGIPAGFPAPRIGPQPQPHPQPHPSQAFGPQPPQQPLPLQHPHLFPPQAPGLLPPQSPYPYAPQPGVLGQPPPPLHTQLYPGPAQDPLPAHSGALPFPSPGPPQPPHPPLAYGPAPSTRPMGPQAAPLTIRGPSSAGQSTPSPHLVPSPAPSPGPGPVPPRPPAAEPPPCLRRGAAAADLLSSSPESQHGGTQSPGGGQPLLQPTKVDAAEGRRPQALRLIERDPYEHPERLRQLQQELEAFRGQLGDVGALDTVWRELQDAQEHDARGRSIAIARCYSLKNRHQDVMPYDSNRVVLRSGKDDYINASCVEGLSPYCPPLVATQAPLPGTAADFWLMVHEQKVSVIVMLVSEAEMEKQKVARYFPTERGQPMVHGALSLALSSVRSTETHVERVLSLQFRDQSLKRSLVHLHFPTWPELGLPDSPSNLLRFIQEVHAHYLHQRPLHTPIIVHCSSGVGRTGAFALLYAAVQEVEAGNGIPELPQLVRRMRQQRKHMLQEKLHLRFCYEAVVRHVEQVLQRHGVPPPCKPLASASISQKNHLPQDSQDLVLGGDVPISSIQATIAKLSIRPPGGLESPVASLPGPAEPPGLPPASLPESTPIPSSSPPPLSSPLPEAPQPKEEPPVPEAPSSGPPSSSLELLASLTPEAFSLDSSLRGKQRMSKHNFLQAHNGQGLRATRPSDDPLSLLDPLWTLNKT
Chain of UniProt O00233 (O00233 whole entry, looked up): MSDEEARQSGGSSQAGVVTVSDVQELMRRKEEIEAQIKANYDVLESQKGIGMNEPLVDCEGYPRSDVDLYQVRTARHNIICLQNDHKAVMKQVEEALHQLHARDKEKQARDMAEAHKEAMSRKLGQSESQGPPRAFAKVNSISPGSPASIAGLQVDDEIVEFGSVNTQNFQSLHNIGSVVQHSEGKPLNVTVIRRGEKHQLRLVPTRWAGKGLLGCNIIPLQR

Target | log2 fold change [1] | log2 fold change [2] | log2 fold change [3] | log2 fold change [4] | log2 fold change (entinostat) | log2 fold change (vorinostat) | log2 fold change (citarinostat) | log2 fold change (silmitasertib) | log2 fold change [5] | log2 fold change [6]
PBK (UniProt Q96KB5) | -0.1 | -0.045 | -0.098 | -0.088 | 0.095 | 0.154 | 0.119 | 0.157 | 0.02 | -0.011
PMM1 (UniProt Q92871) | 0.005 | 0.006 | -0.01 | 0.002 | -0.021 | 0.113 | 0.034 | -0.005 | 0.004 | -0.012
PRKAG1 isoform 3 (UniProt P54619) | -0.105 | -0.033 | -0.069 | -0.045 | 0.017 | 0.071 | 0.04 | 0.016 | -0.042 | -0.091
PSMD9 (UniProt O00233) | 0.041 | 0.017 | 0.022 | 0.072 | 0.017 | 0.086 | 0.029 | -0.013 | -0.027 | 0.005
PPID (UniProt Q08752) | -0.073 | -0.075 | -0.093 | -0.065 | 0.049 | 0.108 | 0.108 | 0.095 | -0.028 | 0
POLA1 (UniProt P09884) | -0.014 | -0.068 | -0.225 | -0.04 | 0.07 | 0.054 | 0.155 | 0.021 | -0.113 | 0.227
PRKAR2B (UniProt P31323) | -0.964 (active) | -0.152 | -0.223 | 0.016 | 0.027 | 0.112 | 0.078 | 0.008 | -0.003 | -0.013
PTRHD1 (UniProt Q6GMV3) | -0.02 | 0.037 | -0.009 | 0.03 | 0.095 | -0.099 | 0.026 | -0.006 | -0.065 | -0.006
POP1 (UniProt Q99575) | 0.072 | 0.025 | 0.03 | 0.045 | -0.019 | -0.013 | -0.003 | -0.011 | 0.038 | -0.128
PTPN23 (UniProt Q9H3S7) | -0.039 | 0.011 | -0.081 | -0.063 | 0.06 | 0.05 | 0.05 | 0.037 | -0.065 | -0.024
PSMD1 (UniProt Q99460) | 0.086 | 0.007 | -0.013 | 0.068 | 0.006 | 0.013 | 0.014 | -0.019 | 0.094 | -0.057
PDPK1 (UniProt O15530) | 0.238 (active) | -0.111 | -0.314 (active) | -0.061 | 0.034 | 0.108 | 0.038 | -0.04 | 0.004 | -0.019
PLCB3 (UniProt Q01970) | -0.005 | -0.086 | -0.141 | -0.023 | 0.037 | -0.008 | -0.007 | 0.008 | 0.005 | 0.064
PDCD2L (UniProt Q9BRP1) | 0.058 | 1.21 (active) | -0.018 | -0.101 | 0.036 | 0.023 | 0.06 | 0 | -0.092 | -0.001
PRCP (UniProt P42785) | 0.013 | 0.005 | -0.106 | 0.008 | 0.035 | 0.005 | 0.028 | 0 | -0.014 | 0.044
PCLAF (UniProt Q15004) | -0.007 | 0.035 | 0.109 | 0.012 | -0.04 | -0.045 | 0.035 | -0.009 | 0.008 | -0.066
PSMD12 (UniProt O00232) | -0.001 | 0.019 | -0.061 | 0.05 | 0.001 | 0.003 | -0.012 | -0.024 | 0.045 | -0.09
PCNT (UniProt O95613) | -0.341 | -0.277 | -0.106 | -0.294 | -0.129 | -0.137 | -0.076 | 0.11 | -0.142 | -0.233
PCBP1 (UniProt Q15365) | 0.007 | -0.015 | -0.069 | -0.021 | 0.044 | 0.055 | 0.075 | 0.028 | -0.046 | 0.002
PPOX (UniProt P50336) | -0.042 | -0.228 | -0.182 | -0.009 | 0.04 | 0.003 | 0.02 | 0.158 | 0.094 | 0.018
PUM1 isoform 3 (UniProt Q14671) | 0 | -0.032 | -0.082 | -0.015 | 0.034 | 0.108 | -0.008 | 0.01 | -0.028 | -0.007
PPP4R3B (UniProt Q5MIZ7) | -0.068 | -0.082 | -0.069 | -0.079 | 0.047 | 0.089 | 0.086 | 0.077 | -0.1 | 0.087
PPP2R5C isoform 5 (UniProt Q13362) | 0.003 | 0.011 | -0.134 | -0.027 | 0.018 | -0.044 | 0.169 | -0.005 | -0.053 | -0.01
PFDN1 (UniProt O60925) | 0.013 | 0.003 | 0.002 | -0.047 | 0.044 | -0.056 | 0.09 | -0.029 | -0.05 | -0.001
POLD1 (UniProt P28340) | -0.01 | -0.027 | -0.095 | -0.007 | 0.005 | -0.098 | 0.117 | 0.03 | -0.122 | -0.011
PAK4 (UniProt O96013) | 0.048 | 0.388 (active) | 0.015 | -0.038 | -0.083 | 0.01 | 0.003 | 0.041 | 0.017 | -0.039
PIK3CB (UniProt P42338) | -0.057 | -0.106 | -0.008 | -0.102 | 0.014 | 0.001 | 0.003 | -0.053 | -0.039 | -0.049
PRG4 (UniProt Q92954) | -0.168 | -0.113 | -0.16 | -0.068 | -0.156 | 0.201 | -0.015 | 0 | -0.109 | -0.097
PCBP2 (UniProt F8VRH0) | 0.187 | -0.017 | -0.175 | 0.013 | 0.051 | 0.247 | 0.006 | -0.105 | 0.144 | -0.01
PTPA (UniProt Q15257) | -0.022 | 0.001 | -0.021 | 0.028 | 0 | 0.004 | 0.028 | -0.027 | -0.021 | -0.015
